From the supplement of paper PMC9254222
The full ranking holds about 1,100 compounds; the median of “Wnt reporter firefly/Renilla luciferase ratio relative to plate median” is about 1.1, and the highest 2% start at about 1.6. The list comes from a sample in which the highest values are over-represented; it also holds similar structures and randomly drawn compounds.

System: HEK293T (UBE3A T485A transfected, BAR Wnt reporter)
Assay: Wnt reporter firefly/Renilla luciferase ratio relative to plate median (fold (linear ratio)); higher = more Wnt/beta-catenin reporter activation
Settings: 24 h
Summary of the method: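 Using Fugene 6, HEK293T cells in white 384-well plates (4500 cells/well; DMEM, 10% FBS, 37°C, 5% CO2) were transfected with a BAR firefly luciferase Wnt reporter, TK-Renilla and an expression plasmid. After four hours, robots dosed the chemicals at 0.01–100 uM, and a Dual-Glo luciferase readout followed 24 h later. Per-plate median-centred firefly/Renilla ratios gave Wnt activity, while per-plate median-centred raw Renilla signals gave cell health. Four biological replicates were averaged.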

Row | SMILES | Wnt reporter firefly/Renilla luciferase ratio (concentration: 0.1 uM) | Wnt reporter firefly/Renilla luciferase ratio (concentration: 1 uM) | Wnt reporter firefly/Renilla luciferase ratio (concentration: 10 uM) | Wnt reporter firefly/Renilla luciferase ratio (concentration: 100 uM) | Wnt reporter firefly/Renilla luciferase ratio (concentration: 0.01 uM)
1 | CCCCC(O)(Cn1cncn1)c1ccc(Cl)cc1Cl (stereo not drawn) [Hexaconazole] | 0.897 | 1 | 0.919 | 0.397 | 0.917
2 | CCCCC(CC)COC(=O)c1ccccc1C(=O)OCC(CC)CCCC (stereo not drawn) [Di(2-ethylhexyl) phthalate] | 0.902 | 1.01 | 1.09 | 0.42 | 0.948
3 | COc1cccc(NCC(F)Cn2c3ccc(Br)cc3c3cc(Br)ccc32)c1 (stereo not drawn) | 1.11 | 1.28 | 0.896 | 1.01 | 0.859
4 | CC1(C)C(C=C(Cl)Cl)C1C(=O)OC(C#N)c1cccc(Oc2ccccc2)c1 (stereo not drawn) [Cypermethrin] | 1.14 | 1.06 | 0.991 | 0.601 | 1.02
5 | Cc1cc(N=Nc2ccccc2C)ccc1N [2-Amino-5-azotoluene] | 1.18 | 0.968 | 1.06 | 0.582 | 
6 | C#CCC1=C(C)C(OC(=O)C2C(C=C(C)C)C2(C)C)CC1=O (stereo not drawn) [Prallethrin] | 0.996 | 1.04 | 1.05 | 0.276 | 0.931
7 | CN1COCN(Cc2cnc(Cl)s2)C1=N[N+](=O)[O-] [Thiamethoxam] | 1.19 | 1.01 | 0.971 | 1.2 | 1.14
8 | Oc1ccc(Cl)cc1Cc1ccccc1 [Clorophene] | 1.05 | 1.07 | 0.943 |  | 0.901
9 | O=[N+]([O-])c1cc(C(F)(F)F)c(Cl)c([N+](=O)[O-])c1Nc1ncc(C(F)(F)F)cc1Cl [Fluazinam] | 0.969 | 1.24 | 0.338 |  | 0.902
10 | CCCCCCCCOC(=O)c1ccccc1C(=O)OCCCCCCCC [Dioctyl phthalate] | 1.21 | 1.11 | 1.04 | 1.25 | 
11 | CO/C=C(/C(=O)OC)c1ccccc1Oc1cc(Oc2ccccc2C#N)ncn1 [Azoxystrobin] | 1.25 | 1.04 | 0.786 | 0.984 | 1.4
12 | C=C(C)[C@H]1Cc2c(ccc3c2O[C@@H]2COc4cc(OC)c(OC)cc4[C@@H]2C3=O)O1 [Rotenone] | 0.675 | 0.7 | 0.862 |  | 0.948
13 | CCC(CC)Nc1c([N+](=O)[O-])cc(C)c(C)c1[N+](=O)[O-] [Pendimethalin] | 0.866 | 0.946 | 0.92 | 1.08 | 0.882
14 | COc1ccc(C)cc1N [2-Methoxy-5-methylaniline] | 1.14 | 1.31 | 1.26 | 1.29 | 
15 | CCOP(=S)(Oc1ccc([N+](=O)[O-])cc1)c1ccccc1 (stereo not drawn) | 1.05 | 1.07 | 0.965 | 0.846 | 
16 | CCCCCCCCCc1ccc(O)cc1 [4-Nonylphenol] | 0.995 | 0.971 | 1.16 | 0.953 | 

Row | SMILES | Wnt reporter firefly/Renilla luciferase ratio (concentration: 0.1 uM) | Wnt reporter firefly/Renilla luciferase ratio (concentration: 1 uM) | Wnt reporter firefly/Renilla luciferase ratio (concentration: 10 uM) | Wnt reporter firefly/Renilla luciferase ratio (concentration: 100 uM) | Wnt reporter firefly/Renilla luciferase ratio (concentration: 0.01 uM)
17 | CCCCCCCCCc1ccc(O)cc1 [4-Nonylphenol, branched] | 1.17 | 1.09 | 0.969 | 1.71 | 
18 | C[n+]1ccc(-c2cc[n+](C)cc2)cc1 [Paraquat] | 1.36 | 1.06 | 1.01 | 1.77 | 1.31
19 | N#Cc1cccnc1 [3-Pyridinecarbonitrile] | 0.974 | 1.13 | 1.25 | 1.35 | 
20 | C/C(=N\C#N)N(C)Cc1ccc(Cl)nc1 [Acetamiprid] | 0.96 | 0.904 | 1.08 | 1.18 | 1.26
21 | CNC(=S)[S-].O.O.O.[Na+] [Metam-sodium hydrate] | 0.921 | 0.977 | 1.06 | 1.1 | 0.905
22 | Clc1ccccc1Cl [1,2-Dichlorobenzene] | 0.904 | 1.01 | 0.88 | 1.62 | 
23 | Clc1cccc(Cl)c1Cl [1,2,3-Trichlorobenzene] | 1.09 | 1.1 | 1.05 | 1.01 | 
24 | CCOP(=O)(NC(C)C)Oc1ccc(SC)c(C)c1 (stereo not drawn) [Fenamiphos] | 0.758 | 0.93 | 0.83 | 0.243 | 0.946
25 | Cc1ccc([N+](=O)[O-])cc1 [4-Nitrotoluene] | 0.766 | 0.567 | 0.741 | 0.771 | 
26 | N#CC(CCc1ccc(Cl)cc1)(Cn1cncn1)c1ccccc1 (stereo not drawn) [Fenbuconazole] | 1.01 | 1.03 | 0.614 | 0.347 | 1.07
27 | CCNc1nc(Cl)nc(NCC)n1 [Simazine] | 1.19 | 1.01 | 1.06 | 1.52 | 1
28 | Clc1nc(Cl)nc(Nc2ccccc2Cl)n1 [Anilazine] | 0.926 | 1.15 | 1.18 | 1.07 | 0.958
29 | CC(C)(C)c1ccccc1O [2-tert-Butylphenol] | 1.53 | 1.54 | 1.25 | 0.813 | 
30 | C=CC(=O)NCNC(=O)C=C [N,N'-Methylenebisacrylamide] | 0.951 | 0.999 | 1.03 | 1.21 | 
31 | COC(=O)Nc1nc2ccccc2[nH]1 [Carbendazim] | 1.09 | 1.16 | 0.661 | 0.13 | 
32 | CCCCN(CCCC)N=O [N-Nitrosodibutylamine] | 0.968 | 0.902 | 1.04 | 1.27 | 
